# Screening data: PubChem, National Center for Advancing Translational Sciences (NCATS)
# AMA1-RON2 inh – qHTS for Inhibitors of AMA1-RON; Towards Development of Antimalarial Drug Lead: Primary Screen; AlphaScreen AMA1-biotinylated RON2 peptide binding; actives 0.2% (n = 360,000); Potency, µM (top dose mostly 58.2 µM), inactives show at the highest dose activity change, negative = inhibition, most hits filed as inhibitors; AID 720542, 2013;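 note: potency is the fitted concentration of half-maximal effect; 0% = vehicle wells and -100% = peptide control; nearly all actives have a fitted effect of over 45% in size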
#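 AMA1 (3D7) with his tag at 25 nM final met compounds first, then biotinylated RON2 peptide at 25 nM; detection used donor plus acceptor beads, 10 µg/mL apiece, read by AlphaScreen after 30 min at room temperature.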
# Pf growth 96h – Primary qHTS for delayed death inhibitors of the malarial parasite plastid, 96 hour incubation; actives 6.9% (n = 320,000); AID 504834, 2011; Potency, µM (series often up to 28.7 µM), for inactives: at the top dose activity change, negative = inhibition, actives largely listed as inhibitors; P. falciparum luciferase reporter growth, 96 h; note: potency is the fitted concentration of half-maximal effect; % is set by controls: 0 for no effect and ±100 for the full control effect
#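 Parasite growth measured via integrated firefly luciferase reporter in P. falciparum. Infected erythrocytes at 2% hematocrit, 0.05% parasitemia final were treated 96 hours at 37 C under 5% CO2, and luminescence was read.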
# HCV inh – qHTS Assay for Inhibitors of Hepatitis C Virus (HCV); Huh7.5.1 HCVcc-Cre infection, luciferase reporter, 44 h; Potency, µM (top dose mostly 41.8 µM), for inactives: at the top dose activity change, negative = inhibition, hits mostly inhibitors; actives 3.4% (n = 340,000); AID 651820, 2012; note: potency is the fitted concentration of half-maximal effect; % is set by controls: 0 for no effect and ±100 for the full control effect
#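 Luciferase read-out (15 sec integration) after a 15 min room-temperature substrate step quantifies HCVcc-Cre infection. Cells, 1,000 per well, had compound added 4 h post-plating, then virus at ~0.5 moi, and were cultured 44 h.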
# Cycloheximide cs – Cycloheximide Counterscreen for Small Molecule Inhibitors of Shiga Toxin; cell reporter, cycloheximide protein synthesis inhibition counterscreen; max response, %; actives 12% (n = 300,000); in the data active = max response mostly above about 13%, no sharp cut-off; inactive = mostly below about 14%; note: read at 38.3 µM for the half of the compounds with a filed dose; 0% is about no effect
# Shiga toxin inh – A qHTS for Small Molecule Inhibitors of Shiga Toxin; actives 9.2% (n = 290,000); Vero cells, Shiga toxin protein synthesis inhibition reporter; AID 2315, 2010; inhibition, % at 38.7 µM; in the data active = inhibition mostly above about 28%, no sharp cut-off; inactive = mostly below about 43%; note: 0% is about no effect
# Pf growth 48h – Primary qHTS for delayed death inhibitors of the malarial parasite plastid, 48 hour incubation | Potency, µM (titrated, usually from 28.7 µM), for the others: top-dose activity change, negative = inhibition, actives largely listed as inhibitors | actives 5.9% (n = 310,000) | AID 504832, 2011 | P. falciparum luciferase growth in erythrocytes, 48 h; note: potency is the fitted concentration of half-maximal effect; % is set by controls: 0 for no effect and ±100 for the full control effect
#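 Compounds are pin-transferred into medium, infected erythrocytes (2% hematocrit, 0.1% parasitemia final) are added, and plates sit one parasite generation at 37 C in 5% CO2. Detection reagent is then added and luminescence measured.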
# * hit, by the source's call; i = inactive; ? = inconclusive; . = not tested or not shown; [ ] = remark or other dose. Only some compounds are listed: those with a hit (about 21% of all), similar ones and a draw of the others. Unless noted, calls come from the whole dose curve; as a rule, active = well fitted curve in the direction sought with a large enough effect; inconclusive = small, poorly fitted or top-dose-only effect, or another doubt; inactive = no such curve, though single readings can be large; an effect the other way counts as inactive or inconclusive.
SMILES,AMA1-RON2 inh,Pf growth 96h,HCV inh,Cycloheximide cs,Shiga toxin inh,Pf growth 48h
Cc1ccc(C(=O)Nc2cccc(C(=O)NCc3ccccc3)c2)cc1,-6.5%,0.8%,?,14.9*,23.3,35.4%
O=C(Nc1cccc(Cl)c1Cl)C1CCCO1 (configuration not stated),-10.9%,?,0.9%,-0.9,7.3,0.5%
COc1ccc(C)cc1NC(=O)NCCC1=CCCCC1,-2.7%,55.3%,0.1%,-1.4,10.2,14.7µM*
CCCCC1C(=O)N(c2ccccc2)N(c2ccc(O)cc2)C1=O (configuration not stated),-3.3%,21.6%,?,.,.,9.3%
Cc1c(C(=O)NCCC#N)sc(=O)n1Cc1ccccc1F,8.2%,.,.,.,.,.
COc1ccc(CNC(=O)C[C@H]2C[C@H](C(=O)N3CCCCC3)[C@@]3(C)c4[nH]c5cc(CCC(=O)N(C)C)ccc5c4CCN3C2=O)cc1OC,-3.5%,.,-5.6%,.,.,.
CCC[C@H]1CN(Cc2ccccc2)C(=O)[C@@H]1CC(=O)NC,-8.3%,.,.,.,.,.
COC(=O)c1c(C)[nH]c(C(=O)COC(=O)CCNS(=O)(=O)c2cccc(C(F)(F)F)c2)c1C,4.2%,66.1%,-0.9%,.,.,-4.1%
COc1ccc(-c2csc(Nc3ccc(S(N)(=O)=O)cc3)n2)cc1OC,-10.6%,?,-15.8%,-5.7,-11.0,?
Oc1cc(OCc2ccccc2)ccc1-c1[nH]ncc1-c1ccccc1,97.6%,?,34.4%,0.2,-4.8,?
Cc1ccc(OCc2cc(C(=O)NCc3cc(F)ccc3C)no2)cn1,7.1%,36.7%,?,22.2*,27.7*,-22.6%
CCN(CC)CC(=O)Nc1ccc(-c2ccc(NC(=O)CN(CC)CC)c(OC)c2)cc1OC,-15.7%,?,1.78µM*,10.4,17.7,?
Cn1ccnc1SCC(=O)Nc1ccc([N+](=O)[O-])cn1,0.6%,-8.6%,12.8%,-2.7,-6.5,9.5%
CCOc1cc(C(=O)CSc2nnc(CNc3ccc(Cl)cc3)o2)ccc1NC(=O)CC,12.6%,?,11.2µM*,-10.0,-21.4,?
C/C(=N\NC(=O)c1cc(Br)ccc1O)c1ccccn1,79.7%,?,4.0%,27.7*,40.6*,?
CC12CCC(=O)N1C(C(=O)Nc1nc3c(F)cc(F)cc3s1)CS2 (configuration not stated),11.0%,?,-10.5%,21.3*,21.6,-24.0%
Cc1ccc(/C=N/Nc2ccc(C(=O)O)cc2)o1,2.4%,?,23.9%,30.0*,75.7*,i
Cc1ccc(S(=O)(=O)NCC(=O)OCc2cc(=O)oc3cc(C)ccc23)cc1,0.0%,0.5%,9.6%,.,.,-8.3%
COc1ccc(-c2cc(C)no2)cc1S(=O)(=O)Nc1cccc(C)c1,-8.1%,?,10µM*,11.6,10.9,?
CC(C)NS(=O)(=O)c1ccc(CCC(=O)Nc2cc(Cl)ccc2Oc2ccccc2)cc1,-10.5%,?,6.31µM*,-2.6,-7.2,.
CCn1c(=O)n(CC)c2cc(N3CCCC3)c(NC(=O)c3cccc(C)c3)cc21,-6.0%,?,12.6µM*,6.0,-4.4,0.0%
Cc1cc(NC(=O)c2cnn3cccnc23)no1,?,.,6.4%,53.6*,141.4*,121.4%
COC(=O)Cn1c(C)nc2c(sc3nc(C)cc(C)c32)c1=O,-1.0%,83.9%,2.4%,48.7*,111.2*,141.6%
O=C(CSc1nnc(-c2ccccn2)o1)Nc1ccc(F)cc1,-48.4%,13.0%,16.3%,10.4,24.5*,180.1%
CC[C@H](C)[C@H](NC(=O)[C@H](Cc1ccc(O)cc1)NC(=O)CNC(=O)[C@@H]1CCCN1C(=O)[C@H](CC(=O)O)NC(=O)[C@@H](N)CS)C(=O)NCC(=O)N[C@@H](CO)C(=O)N[C@@H](CCCN=C(N)N)C(N)=O,.,.,.,-4.1,-3.6,.
SMILES,AMA1-RON2 inh,Pf growth 96h,HCV inh,Cycloheximide cs,Shiga toxin inh,Pf growth 48h
CCN(CC1COc2ccccc2O1)C(=S)Nc1ccccc1 (configuration not stated),0.8%,356.5%,-28.7%,-4.4,-5.6,37.7%
CN(C)S(=O)(=O)c1ccc(NC(=S)NC(=O)c2ccc(Br)o2)cc1,.,16.9%,.,5.0,-0.3,-7.6%
O/N=C\c1ccccc1Oc1ccc(F)cc1,3.8%,0.0%,-7.7%,-2.6,27.1,16.8%
COc1cc(NC(=O)CN(C)S(=O)(=O)c2cccs2)cc(OC)c1,2.1%,-14.4%,13.3%,8.3,-8.1,37.0%
Cc1ccc(-c2nn(-c3ccccc3)cc2C(=O)NCC(c2cccs2)N2CCOCC2)cc1 (configuration not stated),-21.1%,?,?,.,.,?
CCOC(=O)c1oc2ccc(Br)cc2c1COC(=O)C1=COCCO1,10.4%,3.4%,25.1µM*,.,.,34.6%
Nc1[nH]c(C(=O)c2ccccc2)c(-c2ccccc2Br)c1C(=O)NCCc1ccc(Cl)cc1Cl,6.0%,.,.,.,.,.
Cc1cc(OCC(=O)NCC(c2cccs2)N2CCOCC2)ccc1C(C)C (configuration not stated),-10.0%,13.1µM*,?,.,.,?
O=C(CNc1cccc(S(=O)(=O)N2CCOCC2)c1)N1CCc2ccccc21,-3.8%,-11.0%,?,10.2*,45.1*,-18.0%
COc1ccc(OCC(=O)N2CCC3(CC2)CC(=O)c2ccccc2O3)cc1,12.3%,?,-20.8%,.,.,?
COc1ccc(-c2[nH]ncc2/C=N\NC(=O)c2ccc(C(C)(C)C)cc2)cc1OC,66.1%,?,-2.0%,21.3*,76.0*,16.0%
CCCCOc1ncnc2c1[nH]c1ccc(C)cc12,-1.3%,336.8%,-74.9%,43.2*,106.0*,202.8%
Cc1ccc(C(=O)NC(=S)Nc2cccc(NC(=O)c3ccccc3)c2)cc1[N+](=O)[O-],28.9%,39.9%,?,3.3,6.6,23.5%
CCSCCOC(=O)C1=C(C)N(C)C(=O)NC1c1ccc2c(c1)OCO2 (configuration not stated),-4.4%,96.0%,-7.6%,-1.3,-7.7,42.7%
